Data taken from PubChem BioAssay (Tox21).
A number with no mark means an inactive call. Results filed as inconclusive are left out. Where a call stands in place of a potency, no number is given. The source made the active and inactive calls. Unless noted, the call rests on the fitted dose curve.

What was measured:
[1] = Nuclear factor erythroid 2-related factor 2/antioxidant responsive element (Nrf2/ARE) small molecule agonists: qHTS cell viability counter screen in human keratinocytes (AID 1919968; active means well fitted curve in the direction sought with a large enough effect in the repeat runs; an effect the other way counts as inactive or inconclusive; further: nearly all actives have a fitted effect of over 55% in size)
In short: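 Seed 1,500 KeratinoSens cells per well, then incubate 5 h at 37 C/5% CO2. Add compounds in DMSO and incubate 23 h. Add CellTiter-Fluor, wait 1 h and read fluorescence.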

[2] = Nuclear factor erythroid 2-related factor 2/antioxidant responsive element (Nrf2/ARE) small molecule agonists: luciferase reporter gene qHTS assay in human keratinocytes (AID 1919969); further: nearly all actives have a fitted effect of over 35% in size; further: potency means the concentration at half of the fitted maximal effect
[3] = target: Gonadotropin-releasing hormone receptor (Homo sapiens) (UniProt P30968); assay: Human gonadotropin-releasing hormone receptor (GnRHR) small molecule agonists, calcium flux assay in GnRHR-HEK293 cells (AID 1920063); further: nearly all actives have a fitted effect of over 35% in size
Sequence of Gonadotropin-releasing hormone receptor (Homo sapiens) (P30968 whole entry, looked up): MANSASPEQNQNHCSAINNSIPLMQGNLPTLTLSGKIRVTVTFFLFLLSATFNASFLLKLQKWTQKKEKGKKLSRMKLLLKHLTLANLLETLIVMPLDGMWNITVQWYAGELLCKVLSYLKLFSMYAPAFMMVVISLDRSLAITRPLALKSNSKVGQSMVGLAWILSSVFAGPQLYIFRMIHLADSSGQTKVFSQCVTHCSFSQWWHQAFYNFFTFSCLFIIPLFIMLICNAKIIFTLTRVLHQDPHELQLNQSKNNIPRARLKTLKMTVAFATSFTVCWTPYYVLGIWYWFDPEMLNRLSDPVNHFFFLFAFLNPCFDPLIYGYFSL
In short: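 Cells: HEK293 stably expressing human GnRHR. Steps: overnight (18 h) culture, 1 h calcium dye loading at 37 C, compound addition, kinetic fluorescence read at 480/540 nm. Each compound tested at 15 concentrations in triplicate.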

[4] = target: KiSS-1 receptor (Homo sapiens) (UniProt Q969F8); assay: Human kisspeptin (KISS1R) small molecule agonists, calcium flux assay in KISS1R-HEK293 cells (AID 1920064; active means well fitted curve in the direction sought with a large enough effect in the repeat runs; an effect the other way counts as inactive or inconclusive)
Sequence of KiSS-1 receptor (Homo sapiens) (Q969F8 whole entry, looked up): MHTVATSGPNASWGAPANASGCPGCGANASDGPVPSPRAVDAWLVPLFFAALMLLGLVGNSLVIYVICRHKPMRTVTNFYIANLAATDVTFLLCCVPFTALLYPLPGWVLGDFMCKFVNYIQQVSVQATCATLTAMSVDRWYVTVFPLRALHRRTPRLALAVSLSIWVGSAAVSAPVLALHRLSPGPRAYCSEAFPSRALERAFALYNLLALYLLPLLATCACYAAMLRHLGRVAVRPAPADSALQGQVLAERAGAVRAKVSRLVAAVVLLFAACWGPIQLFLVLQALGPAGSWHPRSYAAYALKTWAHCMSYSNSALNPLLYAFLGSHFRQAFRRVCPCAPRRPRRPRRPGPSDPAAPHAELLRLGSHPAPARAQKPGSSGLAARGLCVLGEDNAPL
In short: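 Cells plated and incubated 18 h; dye added, 1 h at 37 C; compounds in DMSO pinned in; signal read at 480/540 nm every second for 3 min. Each compound tested at 15 concentrations in triplicate.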

[5] = p53 small molecule agonists, cell-based qHTS assay with human liver microsomes (AID 1963577);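 further: p53 response element beta-lactamase reporter cells with liver microsomes plus NADPH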
In short: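 16 h, 37 C exposure of p53RE-bla cells to compounds with human liver microsomes and NADPH (0.5 mg/mL final each); detection via LiveBLAzer mixture, 2 h dark at room temperature.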

[6] = p53 small molecule agonists, cell-based qHTS assay with rat liver microsomes (AID 1963578)
In short: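 With rat liver microsomes and NADPH present (0.5 mg/mL final each), p53RE-bla cells are treated with compound for 16 h at 37 C. LiveBLAzer detection mixture is then applied for 2 h at room temperature in the dark.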

[7] = p53 small molecule agonists, cell-based qHTS assay with human liver microsomes: qHTS cell viability counter screen (AID 1963579); further: nearly all actives have a fitted effect of over 45% in size
In short: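 In this multiplexed counter screen, the reporter plates were subsequently treated with CellTiter-Glo so that cell viability, reflected by luminescence, could be recorded for p53RE-bla cells dosed 16 h with compounds under microsomal activation (HLM and NADPH).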

[8] = p53 small molecule agonists, cell-based qHTS assay with rat liver microsomes: qHTS cell viability counter screen (AID 1963580); further: nearly all actives have a fitted effect of over 45% in size
In short: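 p53RE-bla HCT-116 cells were exposed 16 h at 37 C to compounds with rat liver microsomes (0.5 mg/mL) and NADPH (0.5 mg/mL). Viability was measured in the same wells as ATP content by CellTiter-Glo luminescence.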

[9] = p53 small molecule agonists, cell-based qHTS assay: qHTS cell viability counter screen (AID 1963581); further: nearly all actives have a fitted effect of over 45% in size
In short: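 Cells: HCT-116 with p53 response element-driven beta-lactamase. Treatment: 16 h, 37 C, compounds in DMSO. Read: CellTiter-Glo luminescence after 30 min RT.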

[10] = p53 small molecule agonists, cell-based qHTS assay (AID 1963582; active means well fitted activation curve with a large enough effect in the signal ratio in the repeat runs, not every such curve was filed as active; the % refers to the signal ratio)
In short: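 Quantitative HTS in p53RE-bla cells: after a 5 h settling period, compounds delivered in DMSO were left on cells for 16 h at 37 C, and reporter induction was measured as fluorescence following 2 h substrate loading.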

[11] = target: 5-hydroxytryptamine receptor 2A (Homo sapiens) (UniProt P28223); assay: 5-hydroxytryptamine receptor 2A (HTR2A) small molecule antagonists, cell-based qHTS assay (AID 1963586); further: nearly all actives have a fitted effect of over 45% in size
Sequence of 5-hydroxytryptamine receptor 2A (Homo sapiens) (P28223 whole entry, looked up): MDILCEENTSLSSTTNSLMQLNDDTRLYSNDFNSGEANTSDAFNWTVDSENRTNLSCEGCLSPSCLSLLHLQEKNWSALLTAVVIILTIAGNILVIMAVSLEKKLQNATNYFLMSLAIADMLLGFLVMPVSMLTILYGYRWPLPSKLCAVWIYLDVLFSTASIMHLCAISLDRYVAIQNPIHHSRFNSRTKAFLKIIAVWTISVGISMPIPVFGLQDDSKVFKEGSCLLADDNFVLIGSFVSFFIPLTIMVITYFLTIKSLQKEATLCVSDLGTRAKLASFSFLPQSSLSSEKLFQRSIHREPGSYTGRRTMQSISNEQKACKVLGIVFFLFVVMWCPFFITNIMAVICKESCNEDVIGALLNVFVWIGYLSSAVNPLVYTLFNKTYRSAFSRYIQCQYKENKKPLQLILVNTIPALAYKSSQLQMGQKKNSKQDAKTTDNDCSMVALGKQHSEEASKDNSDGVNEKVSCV
In short: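 Antagonist-mode intracellular calcium assay: DOI (4 nM) added after 5 min compound pre-incubation at room temperature to dye-loaded HTR2A-CHO cells. Fluorescence followed for 3 min, sampled every second.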

[12] = target: 5-hydroxytryptamine receptor 2A (Homo sapiens) (UniProt P28223); assay: 5-hydroxytryptamine receptor 2A (HTR2A) small molecule agonists, cell-based qHTS assay (AID 1963587); further: nearly all actives have a fitted effect of over 30% in size
In short: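 CHO cells stably expressing human HTR2A, plated 18 h, loaded with calcium dye 1 h at 37 C. Agonist mode: compounds added and intracellular calcium fluorescence recorded kinetically for 2 min at 1 sec intervals.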

[13] = target: Muscarinic acetylcholine receptor M1 (Homo sapiens) (UniProt P11229); assay: Cholinergic receptor muscarinic 1 (CHRM1) small molecule antagonists, cell-based qHTS assay (AID 1963588); further: nearly all actives have a fitted effect of over 40% in size
Sequence of Muscarinic acetylcholine receptor M1 (Homo sapiens) (P11229 whole entry, looked up): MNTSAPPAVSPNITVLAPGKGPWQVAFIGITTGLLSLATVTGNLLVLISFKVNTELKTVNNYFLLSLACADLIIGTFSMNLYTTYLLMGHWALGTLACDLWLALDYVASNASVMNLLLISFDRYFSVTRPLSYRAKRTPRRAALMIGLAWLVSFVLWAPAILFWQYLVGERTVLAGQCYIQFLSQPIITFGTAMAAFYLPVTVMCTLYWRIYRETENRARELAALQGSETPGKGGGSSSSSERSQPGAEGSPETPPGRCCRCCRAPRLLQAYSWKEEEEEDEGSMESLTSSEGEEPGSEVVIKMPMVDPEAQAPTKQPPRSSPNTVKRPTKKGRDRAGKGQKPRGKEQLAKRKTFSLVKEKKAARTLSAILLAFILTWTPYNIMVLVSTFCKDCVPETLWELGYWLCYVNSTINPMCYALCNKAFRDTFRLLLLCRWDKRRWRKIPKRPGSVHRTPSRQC
In short: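 CHRM1-CHO calcium-flux assay, antagonist mode. Cells were seeded 18 h, dye-loaded 1 h at 37 C and given compound for 5 min at RT, then acetylcholine was added at 50nM. FDSS fluorescence was read 3 min; 15 concentrations, three runs.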

[14] = target: Muscarinic acetylcholine receptor M1 (Homo sapiens) (UniProt P11229); assay: Cholinergic receptor muscarinic 1 (CHRM1) small molecule agonists, cell-based qHTS assay (AID 1963589); further: nearly all actives have a fitted effect of over 35% in size
In short: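 Agonist-mode qHTS in CHO cells stably carrying human muscarinic M1. Intracellular calcium is tracked by fluorescence every second after compound transfer; each compound runs at 15 concentrations in three independent runs.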

[15] = cAMP Responsive Elements (CRE) small molecule agonists, cell-based qHTS assay (AID 1963590)
In short: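 Agonist mode qHTS in CRE-bla HEK 293T cells: compounds dosed from DMSO for 3 h at 37 C/5% CO2, followed by LiveBLAzer B/G FRET substrate for 2 h at room temperature.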

[16] = target: Beta-2 adrenergic receptor (Homo sapiens) (UniProt P07550); assay: Adrenergic beta2 receptor (ADRB2) small molecule antagonists, cell-based qHTS assay (AID 1963592); further: series mostly up to about 92 µM; nearly all actives have a fitted effect of over 50% in size
Sequence of Beta-2 adrenergic receptor (Homo sapiens) (P07550 whole entry, looked up): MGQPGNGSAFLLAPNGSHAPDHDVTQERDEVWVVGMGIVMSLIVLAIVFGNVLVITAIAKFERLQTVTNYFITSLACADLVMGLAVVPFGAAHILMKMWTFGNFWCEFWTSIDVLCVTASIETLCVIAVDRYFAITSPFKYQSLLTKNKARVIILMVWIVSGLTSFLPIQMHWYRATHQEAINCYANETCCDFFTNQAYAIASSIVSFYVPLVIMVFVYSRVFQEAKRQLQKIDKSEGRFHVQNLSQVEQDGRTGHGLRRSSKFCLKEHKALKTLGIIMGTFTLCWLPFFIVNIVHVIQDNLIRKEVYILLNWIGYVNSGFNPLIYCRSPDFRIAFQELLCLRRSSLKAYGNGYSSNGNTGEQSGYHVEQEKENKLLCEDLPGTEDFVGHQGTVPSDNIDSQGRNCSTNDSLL
In short: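 Cells (CHO, stable ADRB2 overexpression) incubated 18-20hr at 37C; compounds added from DMSO; agonist mix (1nM isoproterenol, 100uM IBMX, 25uM Ro-20-1724) added; 0.5hr RT; d2-cAMP and anti-cAMP-cryptate added; 1hr RT; 665/615 nm read.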

[17] = target: D(2) dopamine receptor (Homo sapiens) (UniProt P14416); assay: Dopamine D2 receptor (DRD2) small molecule agonists, cell-based qHTS assay (AID 1963594); further: nearly all actives have a fitted effect of over 35% in size
Sequence of D(2) dopamine receptor (Homo sapiens) (P14416 whole entry, looked up): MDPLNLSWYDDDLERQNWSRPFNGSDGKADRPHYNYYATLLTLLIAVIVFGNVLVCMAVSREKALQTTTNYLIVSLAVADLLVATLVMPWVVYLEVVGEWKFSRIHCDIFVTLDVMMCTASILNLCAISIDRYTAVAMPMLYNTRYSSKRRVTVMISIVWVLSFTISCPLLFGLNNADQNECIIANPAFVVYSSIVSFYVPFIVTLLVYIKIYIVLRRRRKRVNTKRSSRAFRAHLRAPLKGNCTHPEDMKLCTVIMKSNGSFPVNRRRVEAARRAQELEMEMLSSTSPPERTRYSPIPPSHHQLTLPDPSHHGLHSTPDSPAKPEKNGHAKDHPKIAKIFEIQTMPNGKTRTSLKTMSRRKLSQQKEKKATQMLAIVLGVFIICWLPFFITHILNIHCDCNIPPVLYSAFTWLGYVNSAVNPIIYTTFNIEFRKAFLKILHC
In short: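 HEK293 cells stably expressing human DRD2, pre-treated with PDE inhibitor Ro20-1724 (0.1 mM final) and compound 10 min at room temperature, then stimulated with NKH477 (200nM […]) for 30 min. cAMP read by HTRF (665/620 nm).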

[18] = target: D(2) dopamine receptor (Homo sapiens) (UniProt P14416); assay: Dopamine D2 receptor (DRD2) small molecule antagonists, cell-based qHTS assay (AID 1963595; active means well fitted inhibition curve with a large enough effect in the signal ratio in the repeat runs, with a control signal flat; the % refers to the signal ratio)
In short: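 Antagonist mode in DRD2-HEK293 cells: after compound addition with 0.1 mM Ro20-1724, cells received quinpirole (12 nM) and NKH477 (200 nM) for 30 min at room temperature; HTRF cAMP read after 1 h detection.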

[19] = cAMP Responsive Elements (CRE) small molecule antagonists, cell-based qHTS assay (AID 1963591; active means well fitted inhibition curve with a large enough effect in the signal ratio in the repeat runs, not every such curve was filed as active; the % refers to the signal ratio)
In short: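 Antagonist mode: test compounds are co-incubated with the adenylyl cyclase activator NKH477 (0.25 uM final) on CRE-bla HEK293T cells for 3 h at 37 °C, followed by LiveBLAzer substrate loading.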

Q: Which results are given for `CCOC(=O)Cc1cccc2ccccc12`?
A: Potency [1]: inactive; Potency [2]: inactive; Potency [3]: inactive; outcome [4]: inactive; Potency [5]: inactive; Potency [6]: inactive; Potency [7]: inactive; Potency [8]: inactive; Potency [9]: inactive; Potency [10]: inactive; Potency [11]: inactive; Potency [12]: inactive; Potency [13]: inactive; Potency [14]: inactive; Potency [15]: inactive; Potency [16]: inactive; Potency [17]: inactive; Potency [18]: inactive

Q: Which Potency [1] does the source give for `COc1ccc(N)c([N+](=O)[O-])c1` here?
A: inactive

Q: And the Potency [2]?
A: inactive

Q: And the Potency [3]?
A: inactive

Q: What about the outcome [4] of the same molecule?
A: inactive

Q: And the Potency [5]?
A: inactive

Q: What about the Potency [6] of the same molecule?
A: inactive

Q: What about the Potency [7] of the same molecule?
A: inactive

Q: And the Potency [8]?
A: inactive

Q: And the Potency [9]?
A: inactive

Q: What about the Potency [10] of the same molecule?
A: inactive

Q: What about the Potency [11] of the same molecule?
A: inactive

Q: And the Potency [12]?
A: inactive

Q: What about the Potency [13] of the same molecule?
A: inactive

Q: And the Potency [14]?
A: inactive

Q: What about the Potency [15] of the same molecule?
A: inactive

Q: And the Potency [19]?
A: inactive

Q: What about the Potency [16] of the same molecule?
A: inactive

Q: And the Potency [17]?
A: inactive

Q: What about the Potency [18] of the same molecule?
A: inactive

Q: Which results are given for `CO[C@@H]1[C@H](OC(=O)/C=C/C=C/C=C/C=C/C(=O)O)CC[C@]2(CO2)[C@H]1[C@@]1(C)O[C@@H]1CC=C(C)C`?
A: Potency [1]: inactive; Potency [2]: 61.1 µM (active); Potency [3]: inactive; outcome [4]: inactive; Potency [5]: inactive; Potency [6]: inactive; Potency [7]: inactive; Potency [8]: inactive; Potency [9]: inactive; Potency [11]: inactive; Potency [12]: inactive; Potency [13]: inactive; Potency [14]: inactive; Potency [15]: inactive; Potency [16]: inactive; Potency [17]: inactive; Potency [18]: inactive

Q: With `CC(C)(O)c1ccc(CNC(=O)c2cccnc2Oc2ccc3nonc3c2)cc1` as the molecule, how does the Potency [1] read?
A: inactive

Q: What about the Potency [2] of the same molecule?
A: inactive

Q: What about the Potency [3] of the same molecule?
A: inactive

Q: What about the outcome [4] of the same molecule?
A: inactive

Q: What about the Potency [5] of the same molecule?
A: inactive

Q: What about the Potency [6] of the same molecule?
A: inactive

Q: What about the Potency [7] of the same molecule?
A: inactive

Q: What about the Potency [8] of the same molecule?
A: inactive

Q: And the Potency [9]?
A: inactive

Q: What about the Potency [11] of the same molecule?
A: inactive

Q: And the Potency [12]?
A: inactive

Q: What about the Potency [13] of the same molecule?
A: inactive

Q: And the Potency [14]?
A: inactive

Q: What about the Potency [18] of the same molecule?
A: inactive

Q: For `Cc1cccc(C)c1NC(=O)c1ccc(N)cc1`, which Potency [1] is on record?
A: inactive

Q: What about the Potency [2] of the same molecule?
A: inactive

Q: What about the Potency [3] of the same molecule?
A: inactive

Q: And the outcome [4]?
A: inactive

Q: And the Potency [5]?
A: inactive

Q: What about the Potency [6] of the same molecule?
A: inactive

Q: And the Potency [7]?
A: inactive

Q: And the Potency [8]?
A: inactive

Q: What about the Potency [9] of the same molecule?
A: inactive

Q: And the Potency [10]?
A: inactive

Q: What about the Potency [11] of the same molecule?
A: inactive

Q: What about the Potency [12] of the same molecule?
A: inactive

Q: And the Potency [13]?
A: inactive

Q: What about the Potency [14] of the same molecule?
A: inactive

Q: And the Potency [15]?
A: inactive

Q: And the Potency [19]?
A: inactive

Q: And the Potency [16]?
A: inactive

Q: What about the Potency [17] of the same molecule?
A: inactive

Q: And the Potency [18]?
A: inactive

Q: With `CC(C)(C#N)Nc1nc(Cl)nc(NC2CC2)n1` as the molecule, how does the Potency [1] read?
A: inactive

Q: And the Potency [2]?
A: inactive

Q: And the Potency [3]?
A: inactive

Q: And the outcome [4]?
A: inactive

Q: And the Potency [5]?
A: inactive

Q: And the Potency [6]?
A: inactive

Q: And the Potency [7]?
A: inactive

Q: What about the Potency [8] of the same molecule?
A: inactive

Q: What about the Potency [9] of the same molecule?
A: inactive

Q: And the Potency [10]?
A: inactive

Q: And the Potency [11]?
A: inactive

Q: And the Potency [12]?
A: inactive

Q: What about the Potency [13] of the same molecule?
A: inactive

Q: And the Potency [14]?
A: inactive

Q: And the Potency [15]?
A: inactive

Q: What about the Potency [16] of the same molecule?
A: inactive

Q: What about the Potency [17] of the same molecule?
A: inactive

Q: What about the Potency [18] of the same molecule?
A: inactive

Q: With `CC1OC(=O)C(C)OC1=O` (configuration not stated) as the molecule, how does the Potency [1] read?
A: inactive

Q: And the Potency [2]?
A: inactive

Q: And the Potency [3]?
A: inactive

Q: And the outcome [4]?
A: inactive

Q: What about the Potency [5] of the same molecule?
A: inactive

Q: And the Potency [6]?
A: inactive

Q: What about the Potency [7] of the same molecule?
A: inactive

Q: What about the Potency [8] of the same molecule?
A: inactive

Q: What about the Potency [10] of the same molecule?
A: inactive

Q: And the Potency [12]?
A: inactive

Q: And the Potency [13]?
A: inactive

Q: And the Potency [14]?
A: inactive

Q: What about the Potency [15] of the same molecule?
A: inactive

Q: And the Potency [19]?
A: inactive

Q: What about the Potency [16] of the same molecule?
A: inactive

Q: What about the Potency [17] of the same molecule?
A: inactive

Q: And the Potency [18]?
A: inactive
